Test in all cases: NCI-60 one-dose screen, 48 h (100 = growth as untreated, 0 = no growth, -100 = all killed)
What all share (conditions): 10 µM unless noted

Experiment [1] deals with SR leukemia.
For experiment [2], the system named is RPMI-8226 leukemia.
For experiment [3], the system named is OVCAR-8 ovarian.
The test system of experiment [4] is OVCAR-4 ovarian.
For experiment [5], the system named is SK-OV-3 ovarian.
The subject of experiment [6] is IGROV1 ovarian.
Experiment [7] relates to OVCAR-3 ovarian.
Experiment [8] concerns HS 578T breast.
The test system of experiment [9] is NCI/ADR-RES ovarian.
Experiment [10] has as its system T-47D breast.
Experiment [11] relates to BT-549 breast.
Experiment [12] concerns MDA-MB-435 melanoma.
In experiment [13] the test system is SW-620 colon.
Experiment [14] deals with MCF7 breast.
The subject of experiment [15] is HCT-116 colon.
Experiment [16] concerns HCC-2998 colon.
In experiment [17] the test system is KM12 colon.
Experiment [18] relates to OVCAR-5 ovarian.

This is part of a sample that, as a whole, favours compounds with a hit. Of some 83,000 tested, about 20% had one in any assay.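 Each cell line was grown in a 96-well plate and treated with one concentration of compound for 48 hours. Values below 10 were considered active.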 Values without a mark were called inactive. The source made the active and inactive calls.

`CC(=O)c1c(C)[nH]c(-c2nc3ccc(N4CCN(C)CC4)cc3[nH]2)c1-c1ccc(OCC2CCOCC2)cc1`: the growth in experiment [1] was 28.1%; in experiment [2], -2.05% (active); in experiment [3] it was 38%; in [4] it was 35.7%; in [5], 13.5%; in [6], 16.2%. In addition, the growth is 30.7% in experiment [7]; 19.5% in experiment [8]; 31.7% in [9]; 29.1% in experiment [10]; 57.1% in experiment [11]; 23.5% in experiment [12]. Moreover, the growth was 50.6% in experiment [13]; 6.13% (active) in experiment [14]; 19.8% in [15]; 31.7% in [16]; 34.2% in [17].

`CC(Cc1ccco1)C(=O)NC(N)=O` (stereo not drawn): the growth in experiment [1] is 100%; in experiment [2], 102%; in experiment [3], 101%; in experiment [4], 108%; in [5] it was 120%; in [6], 108%. Further, the growth in experiment [7] is 111%; in experiment [8], 109%; in experiment [9], 104%; in [10], 114%; in experiment [11], 106%; in experiment [12] it was 105%. Further, the growth in experiment [13] was 104%; in experiment [14], 102%; in [15], 106%; in [16] it was 105%; in experiment [17], 105%.

Regarding `O=[N+]([O-])c1ccc(N/N=C(\C(=N/Nc2ccc([N+](=O)[O-])cc2[N+](=O)[O-])c2ccccc2)c2ccccc2)c([N+](=O)[O-])c1`, the growth was -1.67% (active) in [1]; 93.3% in [2]; 87.6% in experiment [3]; 5.4% (active) in [4]; 106% in [5]; 92.3% in experiment [6]. The growth was 84% in [7]; 74.4% in experiment [8]; 90.4% in experiment [9]; 77.8% in experiment [12]; 72.8% in experiment [13]; 96.3% in [14]. The growth in experiment [15] is 65%; in experiment [16], 89.6%; in [17], 88.5%.

Turning to `COc1cccc(-c2nn(-c3ccccc3)cc2-c2ccnc(NCCCO)c2)c1`, the growth in experiment [1] was 5.71% (active); in experiment [2], 28.3%; in [3] it was 46%; in [4], 55.1%; in experiment [5] it was 45%; in experiment [6] it was 58.8%. Also, the growth was 25.9% in experiment [7]; 35.7% in experiment [8]; 26.7% in [10]; 55.2% in [11]; -15.5% (active) in [12]; 21.3% in experiment [13]. The growth in experiment [14] was 29.5%; in [15], 22.9%; in experiment [16], 65.5%; in experiment [17], 34.1%.

For the molecule `O=C1CNCCN1`, the growth in experiment [1] was 102%; in [2], 98.9%; in experiment [3], 103%; in [4] it was 108%; in experiment [5], 112%; in experiment [6], 99.7%. Moreover, the growth in experiment [7] is 109%; in [8] it was 100%; in experiment [9], 106%; in [10], 110%; in [11], 100%; in experiment [12] it was 107%. Besides, the growth in experiment [13] is 104%; in experiment [14], 89.3%; in experiment [15] it was 101%; in experiment [16] it was 111%; in experiment [17] it was 110%.

As to `Cc1cc(N2CCCC2)nc(N(CCNc2ccnc3cc(Cl)ccc23)Cc2ccco2)n1`, the growth in experiment [1] is -14.9% (active); in experiment [2], -42.3% (active); in experiment [3] it was 57%; in [18], 25.3%; in experiment [7], 13.8%; in experiment [8], 62.1%. Moreover, the growth in [9] was 18.4%; in [10] it was 12.4%; in experiment [11], 22.3%; in experiment [12] it was 44%; in [13], 25.5%; in [14], 17.9%. For the same molecule, the growth in [15] is -50.9% (active); in [16], 76.6%; in experiment [17], 50%.

Take `CC1(C)C(=O)/C(=C\c2cccnc2)C[C@]2(C)[C@H]3CC[C@@H]4[C@@H](C(=O)/C=C/c5ccncc5)CC[C@@]4(C)[C@]3(C)CC[C@@H]12`: the growth in experiment [1] was 5.46% (active); in [2], -7.22% (active); in experiment [3], 19.5%; in experiment [4], 18.9%; in [5] it was 64.2%; in experiment [6], -28.1% (active). Moreover, the growth in [7] is -48.6% (active); in [8] it was 31.7%; in experiment [9] it was -0.549% (active); in [10], 16.9%; in [11] it was 8.03% (active); in experiment [12], -11.4% (active). Moreover, the growth in experiment [13] was 8.95% (active); in experiment [14], 26.2%; in experiment [15], -86.9% (active); in experiment [16] it was 59.7%; in [17] it was -20.9% (active).

Turning to `COc1ccc2c(c1)c(-c1nc(-c3cn(C)c4ncccc34)cs1)cn2CCN`, the growth is 27.4% in experiment [1]; 75.8% in [2]; 71.1% in experiment [3]; 41.1% in [4]; 94.9% in [5]; 41.8% in experiment [6]. The growth in experiment [7] was 88.8%; in experiment [8], 85.6%; in [9], 88.1%; in [10], -0.878% (active); in experiment [11], 96.9%; in experiment [12], 95.4%. Besides, the growth was 62.3% in experiment [13]; 16.6% in experiment [14]; 80.5% in experiment [15]; 55% in experiment [16]; 45% in [17].

Regarding `C[C@]12CC[C@@H]3c4ccc(O)cc4CC[C@H]3[C@@H]1C[C@H](O)[C@@H]2O`, the growth in [1] was 99.2%; in [2], 98.6%; in experiment [3] it was 103%; in experiment [4], 99.8%; in [5], 120%; in [6], 98%. Moreover, the growth in experiment [7] was 90.3%; in experiment [8], 86.6%; in [9] it was 102%; in experiment [10], 128%; in experiment [11], 95.2%; in experiment [12] it was 92.5%. For the same molecule, the growth in [13] is 90.1%; in experiment [14], 108%; in experiment [15], 92.8%; in experiment [16] it was 107%; in experiment [17] it was -72.2% (active).

(Values after PubChem BioAssay (NCI).)
